Assay results taken from PubChem BioAssay AID577 (University of Pittsburgh Molecular Library Screening Center, 2007).
Among all 65,000 compounds or so, about 120 (0.18%) were called active. Rule as the data show it: active = z-score below about -3; inactive = the rest. Many of the other results were omitted from the sample, so actives are more common in it than they were.

Biological target: Genome polyprotein (West Nile virus) (UniProt P06935)
Assay: inhibitors of WNV NS2B-NS3 protease, primary screen, biochemical, fluorogenic substrate (AID 577)
Settings: fluorogenic substrate Ex360/Em465, hits give low values

Sequence of Genome polyprotein (West Nile virus) (P06935 1371-1501 limits assumed): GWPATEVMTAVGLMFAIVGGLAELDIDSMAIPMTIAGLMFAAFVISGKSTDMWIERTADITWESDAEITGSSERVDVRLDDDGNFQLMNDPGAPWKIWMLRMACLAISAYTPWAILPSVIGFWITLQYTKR
Sequence of Genome polyprotein (West Nile virus) (P06935 1502-1679 limits assumed): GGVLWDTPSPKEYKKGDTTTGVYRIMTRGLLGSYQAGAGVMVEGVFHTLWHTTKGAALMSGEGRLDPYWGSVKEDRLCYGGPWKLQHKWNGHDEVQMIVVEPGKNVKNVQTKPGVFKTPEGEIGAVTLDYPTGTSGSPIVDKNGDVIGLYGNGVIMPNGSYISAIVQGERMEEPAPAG

z-score, inactive:
CCn1c(SCCC(C)C)nnc1-c1c[nH]c2ccccc12 -0.65, CSCCC(NC(=O)C1CCC(C)CC1)C(=O)NCc1ccco1 (stereo not drawn) 0.29, COC(=O)c1oc2ccc(Br)cc2c1NC(C)=O 0.25, Cc1ccc(-n2c(Cc3cccs3)nnc2SCC(=O)OC(C)C)cc1 -0.91, Cc1cc(NC(=O)CCC(=O)N(c2cccc(F)c2)C(C(=O)NC2CCCC2)c2ccncc2)no1 (stereo not drawn) 1.41, O=C(Nc1ccccc1N1CCCCC1)c1cccc(F)c1 0.74, COc1ccc(C)c2sc(=NC(=O)c3ccc(C#N)cc3)n(C)c12 0.36, Cn1c(=O)[nH]c(=O)c2c1nc(N1CCN(CCO)CC1)n2CCSc1nc2ccccc2s1 0.89, O=S(=O)(CCc1nc2ccccc2o1)c1ccc(Cl)cc1 0.84, CC(=O)N(Cc1cccs1)C1CCOC(C)(C)C1 (stereo not drawn) 0.1, O=C(NCc1cn2ccsc2n1)Nc1ccc(Cl)cc1 -0.25, O=C(c1ccco1)N(Cc1nc2ccccc2c(=O)[nH]1)C1CCCC1 -1.19, O=C(COc1ncnc2ccccc12)NC(=O)NCc1ccccc1 0.88, CCCS(=O)(=O)N1CCCC(C(=O)N2CCN(c3ccccc3)CC2)C1 (stereo not drawn) 0.81, CCCCOC(=O)NCN1C(=O)C2C3C=CC(C3)C2C1=O (stereo not drawn) 0.28, COc1ccc(CC(NC(C)=O)C(=O)NC2CCN(C(=O)Nc3ccc(C#N)cc3)CC2)cc1OC (stereo not drawn) -0.8, Cc1cc2nc(-c3ccc(NC(=O)c4cccnc4)cc3)oc2cc1C -0.13, CC(C)c1ccc(NS(=O)(=O)c2cn(C)c(=O)n(C)c2=O)cc1 -1.04, CC(C)Cn1c(CN(Cc2ccccc2)Cc2ccccc2)nc2c1c(=O)n(C)c(=O)n2C 0.14, Cc1c(C(=O)Nc2ccccc2Cl)oc2ccc(S(=O)(=O)N3CCC4(CC3)OCCO4)cc12 -1.64, CCC(C(=O)N1CCOCC1)n1c(C(=O)OC)cc2occc21 (stereo not drawn) -1.12, CCOCC(=O)NCc1ccc2c(c1)cc(C)n2C -0.69, CC1CCN(Cc2nc3c(c(=O)n(C)c(=O)n3C)n2Cc2cccc3ccccc23)CC1 -0.71, CNC(=O)n1ccc(C(=O)N2CCCCC2)n1 1.25, CCOC(=O)N1CCN(CC(=O)c2ccc3c(c2)CCN3)CC1 -0.8, O=C(CSC1=Nc2ccccc2C2=NC(c3ccccc3)C(=O)N12)NCC1CCCO1 (stereo not drawn) -0.94, O=C(O)C1OC(C(=O)O)C2C1C(F)(F)C2(F)F (stereo not drawn) 1.24, COc1ccccc1CNC(=O)CCn1c(=O)sc2ccccc21 0.34, CCOc1ccccc1NC(=O)CCc1ccc(C)o1 -0.55, COCCN1Cc2cccc(C(=O)Nc3ccccc3OC)c2C1=O -0.41, COc1ccc(/C(O)=C2/C(=O)C(=O)N(c3nc(C)c(C)s3)C2c2ccco2)cc1 (stereo not drawn) -0.46, CC1Cc2ccccc2N1C(=O)CSc1nnc(-c2ccc(S(=O)(=O)N3CCCCC3)cc2)o1 (stereo not drawn) 0.94, c1ccc(CCC2=NCCn3cccc32)cc1 -0.03, Cc1ccc(CNC(=O)CCCNC(=O)c2ccc(Cl)cc2)n1C 0.2, Cn1c(=O)c2c(ncn2CC(=O)N2CCN(c3ccccc3)CC2)n(C)c1=O 0.25, Cn1c(=NC(=O)c2cnccn2)sc2ccccc21 -1.53, O=S(=O)(NCc1ccccn1)c1ccc(F)cc1 -0.56, O=C1Nc2ccccc2C12Nc1ccccc1S2 (stereo not drawn) -0.84, Oc1ccc(Cl)cc1/C=N/c1nc2ccccc2[nH]1 -0.26, O=C(CNC(=O)c1ccc(Cl)cc1Cl)NCC(=O)Nc1ccccc1N1CCOCC1 -1.5, COc1cc2c(cc1NC(=O)CN1CCN(S(=O)(=O)c3ccc(F)cc3)CC1)oc1ccccc12 -0.05, O=c1[nH][nH]c(=O)c2cc(N3CCCC3)ccc12 0.92, CCOC(=O)N1CCC(NC(=O)C(C)n2c3ccccc3c3cnn(C)c(=O)c32)CC1 (stereo not drawn) -0.72, CCOC(=O)N1CCC(NC(=O)c2ccc3nc(N4CCOCC4)sc3c2)CC1 -0.98, CCCCn1c(CCCNC(=O)CC)nc2ccccc21 0.2, COC(=O)C1=C(C)NC2=C(C(=O)c3ccccc32)C1c1ccc(-c2ccc(C(=O)O)cc2)o1 (stereo not drawn) 0.76, Cn1c(NC(=O)c2ccco2)c(-c2ccccc2Cl)c(=O)c2ccccc21 -0.04, CC1CCN(c2nc3c(c(=O)[nH]c(=O)n3C)n2CCCc2ccccc2)CC1 -0.61
